Compound activity from PubChem.
KB-V1 MDR tox: KB-V1 MDR subline cytotoxicity. AID 1347076. Potency, µM (series often up to 46.1 µM), hits mostly cytotoxic. KB-V1 MDR cells viability, CellTiter-Glo, 72 h. hit rate 3.4% among 400,000; note: nearly all actives have a fitted effect of over 60% in size
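Cytotoxicity via CellTiter-Glo luminescence after 72 h compound exposure at 37 degrees C. Cells: drug-selected KB-V1 line, DMEM phenol-red free plus 10% FBS. Compounds tested at multiple concentrations; normalized data fitted to concentration-effect curves.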
HT1080 IDH1KD tx: kills HT-1080 cells with IDH1 knockdown | HT-1080 IDH1 knockdown viability, ATP luminescence, 48 h | Potency, µM (top dose mostly 46.1 µM), inactives show at the highest dose activity, negative = toxicity, usual class: cytotoxic | hit rate 2% among 360,000;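 note: 0% = DMSO wells and -100% = cell-free medium wells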
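Cytotoxicity counter-line: IDH1KD HT-1080, 48 h, CellTiter-Glo. Curves classed by r2, magnitude and activity.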
KB-3-1 tox: kills parental KB-3-1 adenocarcinoma cells. hit rate 1.4% among 400,000. KB-3-1 viability, CellTiter-Glo ATP luminescence, 72 h. Potency, µM (series often up to 46.1 µM), actives largely listed as cytotoxic; note: nearly all actives have a fitted effect of over 60% in size
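Cytotoxicity measured as CellTiter-Glo luminescence after 72 h at 37 C. Compound titrations were pinned onto drug-naive KB-3-1 parental adenocarcinoma cells grown in DMEM with 10% FBS, and normalized data fitted to concentration-response curves.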
TDP1 cell noCPT: qHTS for Inhibitors of human tyrosyl-DNA phosphodiesterase 1 (TDP1): qHTS in cells in absence of CPT. AID 686978, 2013. Potency, µM (series often up to 46.2 µM), without a hit: at the top dose activity change, negative = growth inhibition, actives largely listed as inhibitors. DT40 Tdp1-/- hTDP1 cells, no CPT, ATP luminescence, 48 h. hit rate 15% among 420,000; note: nearly all actives have a fitted effect of over 55% in size
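Chicken DT40 Tdp1-/- cells stably complemented with human TDP1 were seeded at 400 cells/well with DMSO in place of 20 nM camptothecin. After compound pinning, cells grew at least 48 hr at 37 °C; viability read by CellTiter-Glo luminescence.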
DT40 TDP1 CPT: DT40-hTDP1 cell growth loss with CPT; chicken DT40 Tdp1-/-;hTDP1 cells + 20 nM CPT, ATP luminescence, 48 h; Potency, µM (doses to about 46.2 µM), for the others: at the highest dose activity change, negative = growth inhibition, usual class: inhibitors; hit rate 12% among 420,000; AID 686979; note: nearly all actives have a fitted effect of over 55% in size
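Chicken DT40 Tdp1-/- cells stably complemented with human TDP1 were seeded at 400 cells/well in medium containing 20 nM camptothecin, exposed to pin-transferred compounds, and grown at 37 °C for at least 48 hr. Viability was read as ATP luminescence.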
HT1080NT lethal: kills 2HG-producing HT-1080-NT fibrosarcoma cells. HT-1080-NT fibrosarcoma viability, CellTiter-Glo ATP luminescence, 48 h. Potency, µM (doses to about 46.1 µM), for the others: at the top dose activity, negative = less viability, actives largely listed as cytotoxic. hit rate 1.6% among 360,000;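 note: NT is the 2HG producing partner of a matched IDH1 knockdown line; 0% = DMSO-treated cells and -100% = media-only wells without cells; nearly all actives have a fitted effect of over 55% in size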
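Viability of the 2HG-overproducing fibrosarcoma line after 48 hours of compound exposure at 37 degrees C was determined by luminescence with CellTiter-Glo, and concentration-effect curves were then fitted and categorized.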
* hit, by the source's call; i = inactive; ? = inconclusive; / = no result given; ! = not confirmed by another sample; [ ] = remark or other dose. Shown are actives, neighbours in structure and some others; about 19% of the full set was active somewhere. Calls come from the whole dose curve; as a rule, active = well fitted curve in the direction sought with a large enough effect; inconclusive = small, poorly fitted or top-dose-only effect, or another doubt; inactive = no such curve, though single readings can be large; an effect the other way counts as inactive or inconclusive. Unless noted, % is set by controls: 0 for no effect and ±100 for the full control effect; potency is the fitted concentration of half-maximal effect.

SMILES	KB-V1 MDR tox	HT1080 IDH1KD tx	KB-3-1 tox	TDP1 cell noCPT	DT40 TDP1 CPT	HT1080NT lethal
Cc1cc(-c2nn(-c3ccccc3F)cc2CN2CCN(c3ccccn3)CC2)c(C)s1	16.4µM*	?	i	11.6µM*	13µM*	-4.1%
COc1ccc(N(C(=O)Cn2cnc3ccccc32)C(C(=O)NC2CCCCC2)c2ccccc2)cc1 (centres undefined)	i	-29.2%	i	?	14.6µM*	?
Cc1c(Cl)cccc1NC(=O)CCS(=O)(=O)c1ccc2c(c1)CC(C)N2C(=O)C1CC1 (centres undefined)	/	/	/	4.11µM*	5.17µM*	/
CC(=O)Nc1ccc(S(=O)(=O)Nc2ccc3c(c2)CCC3)cc1	i	-24.8%	i	13µM*	-75.1%	-12.0%
CN(Cc1ccccc1F)Cc1cc(=O)oc2cc(O)c(Cl)cc12	i	-12.4%	?	16.4µM*	14.6µM*	-5.3%
COc1ccc(C)cc1N(C(=O)c1ccccc1)c1nc2ccccc2s1	i	-10.4%	i	?	-28.1%	-11.5%
CCC(C)NC(=S)N(CCc1ccccc1)Cc1cc2cc(OC)c(OC)cc2[nH]c1=O (centres undefined)	?	-16.5%	i	18.4µM*	?	-13.8%
CCn1c(C(=O)Nc2c(C)cccc2C)cc2sc(Cl)cc21	i	/	i	?	-25.0%	/
Cn1c(=O)c2sccc2n2c(CCCC(=O)NCCc3ccccc3)nnc12	i	0.0%	i	-3.8%	-7.5%	-1.3%
CC1CCN(S(=O)(=O)c2ccc3c(c2)c(=O)c(C(=O)NC(C)c2ccccc2)cn3C)CC1 (centres undefined)	i	/	i	23.1µM*	?	/
CCOC(=O)C1CCN(c2nc(-c3ccc(Br)cc3)nc3ccccc23)CC1	?	-1.3%	?	4.11µM*	5.8µM*	-14.9%
O[C@@H]1C[C@H](c2ccc(Cl)cc2)N(CC2CCCCC2)C[C@H]1n1cc(C2CC2)nn1	i	4.2%	i	?	?	4.8%
O=C1C(Cl)=C(Nc2ccc(O)cc2)C(=O)c2ccccc21	?	16.4µM*	?	?	20.6µM*	6.51µM*
Fc1ccc(-c2nc3ccc(Br)cn3c2Cc2ccsc2)cc1	i	-4.2%	i	?	?	-15.5%
CCOC(=O)C1CCN(C(=O)COC(=O)c2ccc(=O)n(Cc3ccccc3)n2)CC1	i	16.8%	i	-2.1%	6.2%	14.3%
COc1ccc(C)cc1NC(=O)c1sc2ncnc(N3CCN(c4ccccn4)CC3)c2c1C	i	13.1%	i	18.4µM*	16.4µM*	6.7%
Cc1ccc(C)c(CNC(=O)CCn2cccn2)c1	i	/	i	-16.8%	-0.8%	/
Cc1cccc(OCC(=O)Nc2c(C(=O)N3CCN(c4ccccc4)CC3)oc3ccccc23)c1	i	/	i	23.1µM*	?	/
Cc1ccccc1/C=C\c1nc2ccccc2c(=O)[nH]1	?	16.4µM*	?	16.4µM*	25.9µM*	16.4µM*
O=C(Cn1c(=O)n(-c2ccc(F)cc2)c(=O)c2sc3ccccc3c21)NC1CCCCC1	?	/	i	-17.2%	10.5%	/
Cc1c(C(=O)Nc2cccc(Cl)c2)oc2ccc(S(=O)(=O)N(C)C3CCCCC3)cc12	/	/	/	20.6µM*	?	/
O=C1CCN(Cc2ccc(Br)cc2)CCN1[C@H](CO)c1ccccc1	?	7.8%	?	14.1µM*!	?	8.9%
CCOC(=O)c1ccccc1NC(=O)c1cccs1	i	-1.1%	i	-9.5%	4.0%	4.6%
COc1ccccc1N1CCN(C(=O)CCn2nc(C)c(S(=O)(=O)N3CCCC3)c2C)CC1	i	/	i	?	?	/
Cc1ccc(C)c(S(=O)(=O)C(C#N)c2nc3ccccc3nc2N2CC(C)OC(C)C2)c1 (centres undefined)	?	?	18.4µM*	?	?	?
SMILES	KB-V1 MDR tox	HT1080 IDH1KD tx	KB-3-1 tox	TDP1 cell noCPT	DT40 TDP1 CPT	HT1080NT lethal
CCOC(=O)N1CCN(C(=O)c2ccc3c(c2)N(C)C(=O)/C(=C\c2ccc(OCC)c(OC)c2)S3)CC1	i	?	?	16.4µM*	?	-18.6%
O=C(Nc1nc(-c2ccc(Br)cc2)ns1)c1ccc(F)cc1	/	/	/	18.4µM*	?	/
CC(C)NC(=O)c1ccc2sc([C@H]3C[C@H](O)[C@@H](CO)O3)nc2c1	i	6.2%	i	1.9%	-8.7%	29.6%
COc1ccc(C2C(C#N)=C(SCC(=O)Nc3ccc(C)cc3)NC3=C2C(=O)CC(C)(C)C3)cc1 (centres undefined)	?	-1.2%	?	16.4µM*	23.1µM*	-0.3%
COc1ccc(O)c(C(=O)N2CCC3(CC2)c2ccccc2[C@@H](NC(=O)c2ccccn2)[C@@H]3OC)c1	/	/	/	-26.7%	1.9%[9.04 µM]	/
CCOc1ccc(S(=O)(=O)NCC(c2ccc(N(C)C)cc2)N2CCCC2)cc1 (centres undefined)	i	/	i	25.9µM*	?	/
Cc1cc(C)cc(N2CC(c3nc(-c4cccc(Cl)c4)no3)CC2=O)c1 (centres undefined)	i	/	i	-27.2%	?	/
O=S(=O)(Nc1ccon1)c1ccc(Br)cc1	i	16.7%	i	0.8%	-21.8%	13.9%
COc1c(F)c(F)c(C(=O)Nc2ccc(N3CCN(Cc4ccccc4)CC3)cc2)c(F)c1F	?	?	?	11.2µM*	15.8µM*	?
Cn1c(=O)[nH]c(=O)c2c1nc1n2CC(COc2ccc3ccccc3c2)O1 (centres undefined)	i	0.2%	i	-19.8%	3.6%	-4.1%
c1ccc2c(C[C@@H]3CNCCN3CCC34CC5CC(CC(C5)C3)C4)cccc2c1	i	-3.4%	i	?	18.4µM*	-16.8%
CCCCN(c1ccccc1)S(=O)(=O)c1cccc(C(=O)O)c1	i	-0.1%	i	-5.3%	2.9%	-4.1%
CN(CCCNC(=O)CCC(=O)N1CCOc2ccccc21)Cc1ccccc1	i	-1.2%	i	2.7%	5.1%	-6.3%
CCn1c(=O)c2cc(C(=O)NC(C)C)sc2c2ccccc21	i	9.6%	?	?	?	4.2%
O=C(CCNC(=O)N1CC(=O)Nc2ccccc21)Nc1ccc(Br)cc1F	i	14.4%	i	11.9%	2.0%	8.0%
